Assay outcomes: PubChem, several laboratories
EWS-Fli block: EWS/Fli-driven NR0B1 reporter inhibitors, primary screen, A673 cells, NR0B1 luciferase, luminescence, MLPCN library; hit rate 0.67% among 350,000; inhibition, % at 12.6 µM; viability-normalised;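 active = mean inhibition of at least 50% after viability correction, with every replicate also passing that limit; inconclusive = mean reaches 50% but only one of two replicates passes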;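 also: firefly luciferase signal divided by Alamar Blue viability fluorescence both relative to DMSO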
HIV Env fusion: inhibitors of HIV-1 Env-driven cell-cell fusion, primary screen, HeLa-JRFL effector, CEM21 target cells, luciferase. inhibition, % at 12.3 µM. hit rate 1.1% among 360,000. AID 651610, 2012;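 active = mean replicate inhibition score of at least 50 and every replicate individually at or above 50; inconclusive = only one of the two criteria met; inactive = mean below 50 and not all replicates reaching 50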;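 also: 0% = plate neutral controls and 100% = maraviroc near 300 nM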
FXN GAA850 act: FXN promoter activators, primary screen, cell-based, luciferase luminescence, HEK293 lucGAA850. hit rate 0.56% among 360,000. HEK293 lucGAA850 FXN promoter luciferase reporter, 24 h; percent of 10 µM SAHA response. AID 540364, 2011. activation, % at 6 µM;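 active = activation above the average of all compounds screened plus 3 SD, cutoff fixed separately per campaign, cut at about 7.5% in these data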;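 also: 0% = DMSO wells and 100% = 10 µM SAHA wells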
F508del corr: F508del CFTR correction, initial screen, CFBE line, single point | CFBE cells, YFP halide quenching; stimulated with forskolin plus potentiator P3; % fluorescence drop versus neutral controls | activity (quench increase), % at 7.58 µM | hit rate 0.36% among 350,000 | AID 720511, 2013;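 active = mean added fluorescence quench of at least 8% versus neutral control, with both replicates also reaching 8%; inconclusive = only one of the mean or replicate conditions met; inactive = mean below 8% and not both replicates reaching 8%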;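 also: cells transiently co-express mutant CFTR-F508del with the halide-sensitive YFP; corrector assay measuring rescue of mutant channel to the surface after 24 h compound exposure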
PAX8 reporter: inhibitors of PAX8-driven TPO luciferase reporter, primary screen, RMG-I cells, single concentration; hit rate 1.2% among 360,000; inhibition, % at 12.6 µM; AID 652154, 2013; SteadyGlo, 24 h;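 active = mean replicate inhibition at least 60% with every replicate also reaching 60%; inconclusive = only one of the two criteria is met; inactive = mean below 60% and not all replicates reaching 60%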;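 also: luciferase light reporting Pax8 driven TPO promoter activity; plate controls were median of neutral control wells for no effect and mitoxantrone controls for full effect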
Starred values were filed as active, the others as inactive; ? = inconclusive; / = not tested or not shown; ! = not active in a repeat; [ ] = remark or other dose. Hits are enriched below; roughly 2.5% of the tested compounds scored in any of these assays.

SMILES	EWS-Fli block	HIV Env fusion	FXN GAA850 act	F508del corr	PAX8 reporter
O=C1c2oc3ccccc3c(=O)c2C(c2cccc(Br)c2)N1Cc1ccco1 (stereo not drawn)	/	55*	-1	/	/
CN(C)CC(=O)N1[C@H](CO)[C@@H](c2ccccc2)C12CN(C(=O)C1CCCC1)C2	/	/	/	-1	/
CN(CC(=O)Nc1cccc(F)c1)C(=O)Cc1ccsc1	-2	-27	1	2	8
CCOC(=O)Nc1sc(C)nc1-c1ccccc1	-9	/	3	-3	/
Cc1nc(C)c(-c2csc(Nc3cccc(O)c3)n2)s1	-70	-235	1	-3	-200
COc1ccccc1-c1cn(CC[C@H]2CC[C@@H](NC(=O)C3CCCC3)[C@H](CO)O2)nn1	-1	/	/	1	/
COc1ccccc1-c1ccc([C@@H]2[C@@H]3CN(S(=O)(=O)c4ccc(-c5ccccc5)cc4)C[C@H]2N3)cc1	-3	/	/	-1	107*
COCC(=O)N1CC(=O)N2[C@H](C1)[C@H](c1ccc(-c3ccncc3)cc1)[C@@H]2CO	3	/	/	-2	-21
O=C(CC1Sc2ccccc2NC1=O)NNc1cccc(Cl)c1Cl (stereo not drawn)	10	19	0	8.3*	28
C[C@H](CO)N1C[C@H](C)[C@@H](CN(C)Cc2ccccc2)Oc2ccc(NC(=O)C3CCCCC3)cc2CC1=O	6	/	/	0	10
COc1ccc(C2C(C(N)=O)=C(C)Nc3nc(-c4cccc(Cl)c4)nn32)cc1OC (stereo not drawn)	/	58*	0	/	/
COc1ccc(S(=O)(=O)N2CCCCN3[C@H](CO)[C@H](c4ccc(C5=CCCCC5)cc4)[C@H]3C2)cc1	0	/	/	-1	65*
O=C(CNCC1CCCCC1)Nc1ccccc1N1CCCCC1	/	75*	-1	/	20
O=C(NCC(F)(F)F)[C@@H]1[C@@H](CO)[C@@H]2Cn3c(cccc3=O)[C@@H]2N1C(=O)C1CCCC1	7	/	/	-2	/
O=C(CNC(=O)c1ccco1)N=Nc1c(O)n(CCc2ccccc2)c2ccccc12	56*	-434	-2	0	26
CO[C@H]1CN(C)C(=O)c2cc(NC(=O)c3cccc(F)c3)ccc2OC[C@@H](C)N(C)C[C@@H]1C	9	-2[16.7 µM]	/	-1	/
CC1CCN(c2ccccc2NC(=O)c2cc([N+](=O)[O-])ccc2N2CCOCC2)CC1	/	60*	12*	0	7
C[C@H](CO)N1C[C@H](C)[C@H](CN(C)Cc2ccc(-c3ccccc3)cc2)OCc2ccccc2-c2ccccc2C1=O	/	/	/	-4	16
FC(F)(F)c1cnc(N2CCN(C(=S)NCc3ccccc3)CC2)c(Cl)c1	4	15	0	-1	18
C=CCn1c(SCC(=O)c2[nH]c(C)c(C(=O)OC)c2C)nc2scc(-c3ccc(OC)c(OC)c3)c2c1=O	60*	2	1	/	7
O=C(Nc1ccc2c(c1)[C@H]1C[C@@H](CC(=O)N3CCc4ccccc4C3)O[C@H](CO)[C@H]1O2)c1ccc2c(c1)OCO2	-11	10[16.7 µM]	/	-1	-22
COCc1cn(CC[C@H]2CC[C@@H](NC(=O)Nc3ccc4c(c3)OCO4)[C@H](CO)O2)nn1	-3	0[16.7 µM]	/	-2	-7
Cc1ccc(-n2nnnc2SCC(=O)c2c(N)n(CC(C)C)c(=O)n(C)c2=O)cc1	/	59*	-2	/	/
CC1CCc2sc3ncnc(N4CCOCC4)c3c2C1 (stereo not drawn)	/	/	2	/	/
COC(=O)c1ccccc1NC(=O)CSc1nc(-c2ccco2)cc(C(F)(F)F)n1	51*	/	-1	-2	/
Cc1nc(SCc2nc3ccc(Cl)cc3[nH]2)c2oc3ccccc3c2n1	-23	1	0	2	14
O=C(CSc1nc2ccccc2s1)NCCOc1ccccc1	-32	/	0	1	93*
COC1OC(COCc2ccccc2)C2OC(C)(C)OC2C1O (stereo not drawn)	-7	8	/	2	104*
CCCC(=O)NC(NC(=S)Nc1ccc(N=Nc2ccccc2)cc1)C(Cl)(Cl)Cl (stereo not drawn)	15	/	-8	8.6*	64*
